Here are results for ten compounds from PubChem BioAssay (NCATS).

Records with an inconclusive call do not appear. The source made the active and inactive calls. Unless noted, no rule for the calls is given here.

Experiment [1] in a line: qHTS profiling of the MIPE4 collection as inhibitors of Plasmodium falciparum (3D7) proliferation (AID 743344).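 Also: scaled between DMSO vehicle wells and 0.29 µM artemisinin as full inhibition.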 The settings on record: P. falciparum 3D7 in erythrocytes, SYBR Green DNA fluorescence, 72 h; at 28.5 µM unless noted. Put shortly: (§1)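 Erythrocytes infected with P. falciparum (0.3% parasitemia, 2.5% hematocrit) incubated with compounds 72 h at 37 C, 5% CO2. Lysis with saponin/Triton buffer containing SYBR Green I, overnight at room temperature in the dark; DNA fluorescence (485/535 nm) normalised to 0.29 uM artemisinin and DMSO.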
A general note: In qHTS, concentration-response curves come from the screen itself.

Experiment [2] can be described thus: qHTS profiling of the MIPE4 collection as inhibitors of Plasmodium falciparum (DD2) proliferation (AID 743345). To be noted: P. falciparum Dd2 in erythrocytes, SYBR Green DNA, 72 h; at 28.5 µM unless noted. Put shortly: as §1
Experiment [3] is described as follows: qHTS profiling of the MIPE4 collection as inhibitors of Plasmodium falciparum (DD2) proliferation (Rep 2) (AID 743346). The settings on record: P. falciparum Dd2 in erythrocytes, SYBR Green DNA, 72 h; at 28.5 µM unless noted. Put shortly: as §1
Experiment [4] can be described thus: qHTS profiling of the MIPE4 collection as inhibitors of Plasmodium falciparum (HB3) proliferation (AID 743347).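 Also: plate controls were DMSO vehicle wells for no effect and artemisinin wells for full effect.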 The settings on record: P. falciparum HB3 in erythrocytes, SYBR Green DNA, 72 h; at 28.5 µM unless noted. Put shortly:
as §1

The nature of experiment [5]: High-throughput drug toxicity screening in the BPDCN cell line Gen2.2 (AID 1224824). To be noted: Gen2.2 BPDCN cells; at 45.8 µM (top of the series) unless noted. In short, it runs like this: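 Seed 500 exponentially growing Gen2.2 cells/well; add compounds by pin tool; incubate 48 h, 37 °C, 5% CO2; add CellTiter-Glo, 15 min RT; read luminescence. % activity vs DMSO (100%) and bortezomib (0%).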

Experiment [6] in a line: High-throughput drug toxicity screening in the BPDCN cell line Cal-1 (AID 1224825). The settings on record: Cal-1 BPDCN cell viability, qHTS; at 45.8 µM (top of the series) unless noted. In short, it runs like this:
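Cal-1 cells, 500 per well in phenol-red-free RPMI with 10% FBS, exposed to compounds for 48 hours at 37C, 5% CO2. Viability read by CellTiter-Glo luminescence; percent activity normalized to DMSO (100%) and 9.2 uM bortezomib final (0%).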

Experiment [7] in a line: qHTS assay for measurement of the activity of small molecule inhibitors on Zika virus induced Caspase-3 activity in human iPSC derived neural progenitor cells (hNPCs) (AID 1224857; active = well fitted curve in the direction sought with a large enough effect; an effect the other way counts as inactive or inconclusive; also: nearly all actives have a fitted effect of over 65% in size; also: potency is read from the fitted curve at half-maximal effect). Put shortly:
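Caspase-3/7 induction by a 6-hour ZIKV infection was quantified with a luminescent Caspase-Glo 3/7 reagent incubated 30 minutes at room temperature. Compounds were preincubated with hNPCs for 1 hour; inhibition was calculated against uninfected and infected control wells.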

Experiment [8] can be described thus: qHTS assay for measurement of the activity of small molecule inhibitors on Zika virus induced Caspase-3 activity in human astrocytoma cells (AID 1224859; active = well fitted curve in the direction sought with a large enough effect; an effect the other way counts as inactive or inconclusive; also: potency is read from the fitted curve at half-maximal effect). Put shortly:
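In SNB-19 cells plated at 250 cells/well and grown 16-20 h, compounds were applied 1 h before ZIKV (2 FFU/cell). Six hours later caspase-3/7 luminescence was recorded.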

Experiment [9] is described as follows: qHTS Screen of the MIPE 4.0 Collection Against Ewings Sarcoma (TC71) (AID 1259253; active = well fitted curve in the direction sought with a large enough effect; an effect the other way counts as inactive or inconclusive; also: nearly all actives have a fitted effect of over 40% in size; also: potency is read from the fitted curve at half-maximal effect). Put shortly:
(§2)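 Viability screen: 48 h incubation at 37C, 95% humidity, 5% CO2 with serially titrated compound, followed by CellTiter-Glo readout.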

The nature of experiment [10]: qHTS Screen of the MIPE 4.0 Collection Against Ewings Sarcoma (EW8) (AID 1259255; active = well fitted curve in the direction sought with a large enough effect; an effect the other way counts as inactive or inconclusive; also: nearly all actives have a fitted effect of over 35% in size; also: potency is read from the fitted curve at half-maximal effect;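 as to viability: 100% = DMSO-treated cells and 0% = medium-only wells without cells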). Put shortly: as §2
The nature of experiment [11]: qHTS Screen of the MIPE 4.0 Collection Against Ewings Sarcoma (RDES) (AID 1259252; active = well fitted curve in the direction sought with a large enough effect; an effect the other way counts as inactive or inconclusive; also: nearly all actives have a fitted effect of over 35% in size; also: potency is read from the fitted curve at half-maximal effect). In short, it runs like this: as §2
A short description of experiment [12]: qHTS Screen of the MIPE 4.0 Collection Against Ewings Sarcoma (TC32) (AID 1259256; active = well fitted curve in the direction sought with a large enough effect; an effect the other way counts as inactive or inconclusive; also: nearly all actives have a fitted effect of over 45% in size; also: potency is read from the fitted curve at half-maximal effect). Put shortly:
as §2

The nature of experiment [13]: qHTS profiling for inhibitors of Plasmodium falciparum (HB3) proliferation (AID 743324; active = well fitted curve in the direction sought with a large enough effect; an effect the other way counts as inactive or inconclusive;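 also: 100% = DMSO vehicle wells and 0% = artemisinin-treated control wells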). To be noted: Plasmodium falciparum HB3 blood-stage proliferation; at 28.7 µM (top of the series) unless noted. Put shortly:
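P. falciparum HB3 grown in erythrocytes (0.3% parasitemia, 2.5% hematocrit final) with compound for 72 h at 37 C, 5% CO2. Parasite DNA detected by SYBR Green after saponin/triton lysis overnight; normalized to 0.29 uM artemisinin and DMSO.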

A short description of experiment [14]: Identifying Small Molecule Inhibitors of Pancreatic Cancer Stem Cells (SN12C, Adherent) (AID 1259358; active = well fitted curve in the direction sought with a large enough effect; an effect the other way counts as inactive or inconclusive;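 also: cell survival measured after 48 h of compound exposure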). Put shortly:
(§3)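 Monolayer and spheroid cultures are compared. Spheroids form over 14 days in stem cell medium on hydrogel-coated low-attachment plates, then are exposed to compound for 48 h before CellTiter-Glo luminescence.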

A short description of experiment [15]: Identifying Small Molecule Inhibitors of Pancreatic Cancer Stem Cells (SN12C, Spheroid) (AID 1259360; active = well fitted curve in the direction sought with a large enough effect; an effect the other way counts as inactive or inconclusive;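 also: 100% = DMSO-treated cells and 0% = wells without cells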). The settings on record: Potency: SN12C spheroid viability. In short, it runs like this:
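After a 4 h attachment period, compounds were pinned into wells and cultures held 48 h under standard incubator conditions. Viability was then measured as CellTiter-Glo luminescence following 10 min at room temperature.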

A short description of experiment [16]: Identifying Small Molecule Inhibitors of Pancreatic Cancer Stem Cells (A278, Adherent) (AID 1259361; active = well fitted curve in the direction sought with a large enough effect; an effect the other way counts as inactive or inconclusive;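 also: viability read after 48 h compound exposure; 100% = DMSO-treated cells and 0% = cell-free media-only wells; nearly all actives have a fitted effect of over 35% in size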). Put shortly: as §3

Take `O=C(C=Cc1ccc(O)cc1)c1ccc(O)cc1O`: in experiment [1], the parasite growth, % of DMSO control was determined as 19.6%. For the same compound, in experiment [2], the parasite growth remaining, % of DMSO control (lower = more inhibition) is 52.6%. In experiment [3], this compound yielded a parasite growth, % of control (lower = inhibition) of 39.1%. Besides, the growth, % of control in [4] was found to be 15.1%. Moreover, in experiment [5], the cell viability, % of control (lower = more cytotoxic) stood at 1.49%. The viability (% of control) in [6] worked out at 4.05%. Besides, the Potency in experiment [7] is 1.66 µM (active); in experiment [8], 2.09 µM (active); in experiment [9] it was 14.8 µM (active); in experiment [10] it was 20.9 µM (active).

Compound `CO[C@H]1O[C@@H]2O[C@@]3(C)CC[C@@H]4[C@@H](C)CC[C@@H]([C@H]1C)[C@@]24OO3` had a parasite growth, % of DMSO control in experiment [1] of 20.7%. Further, in experiment [2], the parasite growth remaining, % of DMSO control (lower = more inhibition) stood at 7.38%. Besides, the parasite growth, % of control (lower = inhibition) in experiment [3] was found to be 9.94%. Also, in experiment [4], the growth, % of control was 46%. In experiment [5], the cell viability, % of control (lower = more cytotoxic) worked out at 62.1%. For the same compound, in experiment [6], the viability (% of control) was 31.3%. The Potency result in experiment [7] and in experiment [8] was “inactive” each time. Further, the Potency is 4.69 µM (active) in experiment [9] and 5.9 µM (active) in experiment [10].

In [1], `CC1CCN(c2cc(N3CCN(C)CC3)ccc2NC(=O)c2cc(C#N)c[nH]2)CC1` showed a parasite growth, % of DMSO control of 39.9%. Also, the parasite growth remaining, % of DMSO control (lower = more inhibition) in experiment [2] came to 80.6%. Besides, in [3], the parasite growth, % of control (lower = inhibition) amounted to 36.9%. In addition, the growth, % of control in experiment [4] was 50.4%. Besides, the cell viability, % of control (lower = more cytotoxic) in experiment [5] turned out to be 107%. For the same compound, the viability (% of control) in experiment [6] amounted to 104%. For the same compound, the Potency entry in [7] and in [8] was “inactive” in each case. Besides, the Potency in [11] is 26.4 µM (active).

Consider `O=C(NC[C@H](O)CO)c1ccncc1Nc1ccc(I)cc1F`, for which, in [1], the parasite growth, % of DMSO control was 60.9%. For the same compound, in experiment [2], the parasite growth remaining, % of DMSO control (lower = more inhibition) amounted to 101%. The compound further had a parasite growth, % of control (lower = inhibition) in experiment [3] of 56.7%. This compound came in with a growth, % of control in experiment [4] of 54.8%. In addition, in experiment [5], the cell viability, % of control (lower = more cytotoxic) is 5.6%. For the same compound, the viability (% of control) in [6] turned out to be 12.1%. Further, the Potency entry in [7] and in experiment [8] was “inactive” each time. The Potency in [11] is 18.7 µM (active).

With `CCCCCCOC(=O)N=C(N)c1ccc(NCc2nc3cc(C(=O)N(CCC(=O)OCC)c4ccccn4)ccc3n2C)cc1`, the parasite growth remaining, % of DMSO control (lower = more inhibition) in [2] is 28.2%. In experiment [3], this compound yielded a parasite growth, % of control (lower = inhibition) of 16%. The growth, % of control in experiment [4] was determined as 7.43%. Moreover, the cell viability, % of control (lower = more cytotoxic) in experiment [5] is 274%. Besides, the viability (% of control) in [6] came out at 17.1%. The Potency entry in experiment [7] and in experiment [8] was “inactive” throughout. Moreover, the Potency in experiment [9] is 20.9 µM (active); in experiment [10], 8.33 µM (active).

For the compound `CC(C)c1c(C(=O)Nc2ccccc2)c(-c2ccccc2)c(-c2ccc(F)cc2)n1CC[C@H](O)C[C@@H](O)CC(=O)O`, in [2], the parasite growth remaining, % of DMSO control (lower = more inhibition) was 82.2%. Also, the parasite growth, % of control (lower = inhibition) in experiment [3] came out at 17.6%. For the same compound, the growth, % of control in experiment [4] is 4.89%. The cell viability, % of control (lower = more cytotoxic) in experiment [5] amounted to 41.5%. For the same compound, the viability (% of control) in experiment [6] was 93.6%. For the same compound, the Potency result in experiment [7] and in experiment [8] was “inactive” throughout. The Potency in experiment [9] is 14.8 µM (active); in experiment [12] it was 3.72 µM (active).

In experiment [1], `COc1cc(C=CC(=O)O)ccc1O` showed a parasite growth, % of DMSO control of 88.4%. Moreover, the parasite growth remaining, % of DMSO control (lower = more inhibition) in experiment [2] stood at 95%. For the same compound, the parasite growth, % of control (lower = inhibition) in experiment [3] worked out at 98.9%. Further, the growth, % of control in experiment [4] was 82.4%. Also, the cell viability, % of control (lower = more cytotoxic) in experiment [5] came to 105%. Besides, in experiment [6], the viability (% of control) worked out at 96.5%. Besides, the Potency result in experiment [7], in experiment [8] and in experiment [11] was “inactive” each time.

As for `CNc1nc(Nc2ccc(C(=O)N3CCOCC3)cc2OC)ncc1Cl`, in experiment [1], the parasite growth, % of DMSO control amounted to 69.3%. The parasite growth remaining, % of DMSO control (lower = more inhibition) in experiment [2] stood at 90.3%. The same compound registered a parasite growth, % of control (lower = inhibition) in [3] of 56.9%. This compound registered a growth, % of control in experiment [4] of 54.9%. In addition, in experiment [5], the cell viability, % of control (lower = more cytotoxic) turned out to be 103%. In experiment [6], the viability (% of control) was 93.7%. Besides, the Potency entry in experiment [7], in experiment [8] and in [11] was “inactive” throughout.

Turning to `O=C(c1ccc(C=Cc2n[nH]c3ccccc23)cc1)N1CCNCC1`, the parasite growth, % of DMSO control in experiment [1] came to 22.1%. Besides, in [2], the parasite growth remaining, % of DMSO control (lower = more inhibition) was found to be 31.2%. Also, the parasite growth, % of control (lower = inhibition) in experiment [3] was 22.9%. The growth, % of control in experiment [4] was 6.97%. Besides, the cell viability, % of control (lower = more cytotoxic) in experiment [5] amounted to 57.2%. For the same compound, in experiment [6], the viability (% of control) came to 18%. Moreover, the Potency result in experiment [7] and in [8] was “inactive” in each case. Moreover, the Potency was 1.66 µM (active) in experiment [9], 0.662 µM (active) in experiment [10] and 0.743 µM (active) in experiment [12].

The compound `NC(=O)c1ccc(N(C(N)=O)c2c(F)cccc2F)nc1-c1ccc(F)cc1F` came in with a remaining proliferation (% of control), lower = more inhibition in experiment [13] of 85.6%. In [1], this compound returned a parasite growth, % of DMSO control of 79.5%. The parasite growth remaining, % of DMSO control (lower = more inhibition) in experiment [2] was 104%. The parasite growth, % of control (lower = inhibition) in [3] is 59.1%. In experiment [4], this compound had a growth, % of control of 78.7%. Besides, in experiment [5], the cell viability, % of control (lower = more cytotoxic) worked out at 215%. For the same compound, the viability (% of control) in experiment [6] was found to be 92.1%. Besides, the Potency result in [7], in [8], in experiment [9], in experiment [10], in experiment [12] and in experiment [14] was “inactive” throughout. Further, the Potency entry in experiment [15] is “inactive”. Besides, the IC50 (viability decrease) result in [16] was “inactive”.
